{"source": "PubChem BioAssay (Tox21)", "note": "Results filed as inconclusive are left out. Values without a mark were called inactive. Calls of active or inactive are those of the source. Calls follow the shape of the full dose curve. % is scaled to controls: 0 for no effect and ±100 for the full control effect.", "data": [{"molecular_target": "Progesterone receptor (Homo sapiens) (UniProt P06401)", "sequence (P06401 whole entry, looked up)": "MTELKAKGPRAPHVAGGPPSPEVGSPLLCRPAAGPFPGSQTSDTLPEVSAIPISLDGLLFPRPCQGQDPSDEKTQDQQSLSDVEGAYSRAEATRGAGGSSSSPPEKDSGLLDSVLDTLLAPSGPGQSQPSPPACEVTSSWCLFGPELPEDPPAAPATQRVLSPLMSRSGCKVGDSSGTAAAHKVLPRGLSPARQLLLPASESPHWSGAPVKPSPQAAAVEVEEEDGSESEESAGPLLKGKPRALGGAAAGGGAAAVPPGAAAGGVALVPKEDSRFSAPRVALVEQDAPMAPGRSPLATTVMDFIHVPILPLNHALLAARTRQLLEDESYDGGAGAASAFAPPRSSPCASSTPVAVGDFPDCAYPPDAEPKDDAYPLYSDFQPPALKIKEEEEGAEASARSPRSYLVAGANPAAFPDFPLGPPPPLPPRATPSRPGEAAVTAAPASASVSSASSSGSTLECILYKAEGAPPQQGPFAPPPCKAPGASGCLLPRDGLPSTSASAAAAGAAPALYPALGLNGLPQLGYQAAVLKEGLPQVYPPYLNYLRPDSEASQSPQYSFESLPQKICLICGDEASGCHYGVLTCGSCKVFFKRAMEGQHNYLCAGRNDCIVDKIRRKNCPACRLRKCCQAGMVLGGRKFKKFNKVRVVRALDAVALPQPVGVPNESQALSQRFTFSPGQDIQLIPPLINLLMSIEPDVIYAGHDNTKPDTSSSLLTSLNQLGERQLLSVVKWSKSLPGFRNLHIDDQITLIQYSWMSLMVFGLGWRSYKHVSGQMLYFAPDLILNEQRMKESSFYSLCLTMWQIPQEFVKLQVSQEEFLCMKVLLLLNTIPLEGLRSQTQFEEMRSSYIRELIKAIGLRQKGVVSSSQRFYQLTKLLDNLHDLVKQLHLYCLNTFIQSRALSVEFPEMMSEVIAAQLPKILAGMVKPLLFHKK", "test": "qHTS assay to identify small molecule agonists of the progesterone receptor (PR) signaling pathway (AID 1346784); also: nearly all actives have a fitted effect of over 30% in size", "details": "PR-UAS-bla HEK293T, beta-lactamase FRET ratio, 16 h; series mostly up to 92.4 µM", "excerpt": "U.S. Tox21 Program National Center for Advancing Translational Sciences [NCATS] NIH Chemical Genomics Center [NCGC] U.S. Environmental Protection Agency [EPA] National Institutes of Environmental Health Sciences [NIEHS] National Toxicology Program [NTP] U.S. Food and Drug Administration [FDA] […] Endocrine disrupting chemicals (EDCs) and their interactions with steroid hormone receptors like PR causes disruption of normal endocrine function. To identify the compounds that activate PR signaling, a PR-UAS-bla GripTite cell line i.e. PR-UAS-bla HEK 293T (Invitrogen, Carlsbad, CA, USA) containing a beta-lactamase reporter gene under the control of an Upstream Activator Sequence (UAS) was used to screen Tox21 10K compound library.\nTox21 Assay Protocol Summary: PR-UAS-bla HEK 293T cells were dispensed at 3,000 cells/5 uL of assay medium containing 2% charcoal stripped FBS per well into black wall/clear-bottom 1536-well plates using a Multidrop Combi (ThermoFisher Scientific, Waltham, MA) dispenser. After the assay plates were incubated at a 37C and 5% CO2 for 6hr, 23 nL of compounds dissolved in DMSO, positive controls or DMSO only was transferred to the assay plate by a Pintool station (Kalypsys, San Diego, CA). The plates were incubated at 37C and 5% CO2 for 16hr. Then 1 uL of LiveBLAzer B/G FRET substrate was added using a BioRAPTR FRD (Flying Reagent Dispenser, Aurora Discovery, San Diego, CA). After the plates were incubated at room temperature for 2 hours, fluorescence intensity was measured by an Envision plate reader (PerkinElmer, Shelton, CT).", "values": [{"smiles": "CC(CN(C)C)CN1c2ccccc2CCc2ccccc21", "note": "(stereo not given)", "outcome": "inactive"}, {"smiles": "CCCCCCCCCCCCCc1ccccc1", "outcome": "inactive"}, {"smiles": "O=C(O)CC(=O)O", "outcome": "inactive"}, {"smiles": "COc1cccc(OC)c1O", "outcome": "inactive"}, {"smiles": "c1cc[nH]c1", "outcome": "inactive"}, {"smiles": "C#CC(O)CCC", "note": "(stereo not given)", "outcome": "inactive"}, {"smiles": "C[Si](C)O[Si](C)C", "outcome": "inactive"}, {"smiles": "CCCCN(C)C", "outcome": "inactive"}, {"smiles": "NC(=O)c1ccccc1N", "outcome": "inactive"}, {"smiles": "Clc1ccc(C(c2ccccc2Cl)C(Cl)Cl)cc1", "note": "(stereo not given)", "outcome": "inactive"}, {"smiles": "CCc1cccc(CC)c1N(COC)C(=O)CS(=O)(=O)O", "outcome": "inactive"}, {"smiles": "CC(C)c1cccc(C(C)C)c1N1C(=O)c2ccc(O)cc2C1=O", "outcome": "inactive"}, {"smiles": "SCCCCCCCCS", "outcome": "inactive"}, {"smiles": "CCN(CC)c1cccc(C)c1", "outcome": "inactive"}, {"smiles": "CC(NCCC(c1ccccc1)c1ccccc1)c1ccccc1", "note": "(stereo not given)", "outcome": "inactive"}, {"smiles": "CCOC(=O)CN", "outcome": "inactive"}, {"smiles": "NCCCC(O)(P(=O)(O)O)P(=O)(O)O", "outcome": "inactive"}, {"smiles": "CC[N+](CC)(CC)Cc1ccccc1", "outcome": "inactive"}, {"smiles": "CC1CCCCC1", "outcome": "inactive"}, {"smiles": "CCCC(C)CCC(C)=O", "note": "(stereo not given)", "outcome": "inactive"}, {"smiles": "CCCCCCCOC(=O)c1ccccc1C(=O)OCCCCCCC", "outcome": "inactive"}, {"smiles": "CC(C)=CC1CC(C)CCO1", "note": "(stereo not given)", "outcome": "inactive"}, {"smiles": "CN1[C@@H]2CC[C@H]1CC(OC(=O)C(CO)c1ccccc1)C2", "note": "(stereo not given in full)", "outcome": "inactive"}, {"smiles": "CC(C)(C)C1=CC(=O)C=C(C(C)(C)C)C1=O", "outcome": "inactive"}, {"smiles": "CCO[Si](C)(C)OCC", "outcome": "inactive"}, {"smiles": "NC(=O)C(=O)N/N=C/c1ccc([N+](=O)[O-])o1", "outcome": "inactive"}, {"smiles": "CCCCCCCCCCCCCCCC", "outcome": "inactive"}, {"smiles": "C[Si](C)(C)Cl", "outcome": "inactive"}, {"smiles": "O=C(Nc1ccc(Cl)c(Cl)c1)c1cc(Cl)cc(Cl)c1O", "outcome": "inactive"}, {"smiles": "C/C=C/C(=O)C1=C(C)CCCC1(C)C", "outcome": "inactive"}, {"smiles": "CC1CNCC(C)O1", "note": "(stereo not given)", "outcome": "inactive"}, {"smiles": "CCCCCCCCCCCCCCCCCO", "activation": "-3.68% [at 19 µM]"}, {"smiles": "Cc1ccc(-n2[nH]c(C)c(N=Nc3cccc(-c4cccc(C(=O)O)c4)c3O)c2=O)cc1C", "outcome": "inactive"}, {"smiles": "CC1=CCC(=O)O1", "outcome": "inactive"}, {"smiles": "COC(=O)CC(C)CCC=C(C)C", "note": "(stereo not given)", "outcome": "inactive"}, {"smiles": "O=CC1CC1", "outcome": "inactive"}, {"smiles": "Nc1cc(Cl)c([N+](=O)[O-])cc1O", "outcome": "inactive"}, {"smiles": "C(=C/c1ccccc1)/c1ccccc1", "outcome": "inactive"}, {"smiles": "CC(=O)O[C@@H]1C[C@@H]2CC[C@@]1(C)C2(C)C", "outcome": "inactive"}, {"smiles": "Cc1ccc(CCn2c3c(c4cc(Cl)ccc42)CN(C)CC3)cn1", "outcome": "inactive"}]}]}
